According to PubChem BioAssay (NCATS):
Inconclusive results are not listed. Calls of active or inactive are those of the source. Calls follow the shape of the dose curve; as a rule, active = well fitted curve in the direction sought with a large enough effect; inconclusive = small, poorly fitted or top-dose-only effect, or another doubt; inactive = no such curve, though single readings can be large; an effect the other way counts as inactive or inconclusive.

Experiments:
[1] = qHTS of pediatric cancer cell lines to identify multiple opportunities for drug repurposing: Primary screen for OHS-50 cells (AID 1347103); also: nearly all actives have a fitted effect of over 40% in size; also: potency is read from the fitted curve at half-maximal effect
Summary of the method: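 Cells (500-1,000/well) rested 5 h, then received compounds for 48 h; metabolically active cells were measured by CellTiter-Glo luminescence. Final concentrations spanned up to 46 µM (MIPE, 11-point) or 0.59 nM-46 µM (NPC, 8-point) in primary screens, 11-point in follow-ups.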

[2] = qHTS of pediatric cancer cell lines to identify multiple opportunities for drug repurposing: Primary screen for RD cells (AID 1347104); also: nearly all actives have a fitted effect of over 55% in size; also: potency is read from the fitted curve at half-maximal effect
Summary of the method: (§1)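 CRCs from 8- or 11-point titrations (lowest final 0.59 nM NPC, 0.78 nM MIPE). Cell viability: CellTiter-Glo after 48 h incubation, 15 min room-temperature development, luminescence imaging.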

[3] = qHTS of pediatric cancer cell lines to identify multiple opportunities for drug repurposing: Primary screen for MG 63 (6-TG R) cells (AID 1347105); also: nearly all actives have a fitted effect of over 50% in size; also: potency is read from the fitted curve at half-maximal effect
Summary of the method: as §1

[4] = qHTS of pediatric cancer cell lines to identify multiple opportunities for drug repurposing: Primary screen for control Hh wild type fibroblast cells (AID 1347106); also: nearly all actives have a fitted effect of over 55% in size; also: potency is read from the fitted curve at half-maximal effect
Summary of the method: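 Cells (500-1,000/well) in growth media were settled 5 h at 37 degrees C, then given compounds for 48 h. Viability was read as CellTiter-Glo luminescence. Primary runs used MIPE at 11 points (0.78 nM-46 µM) and NPC at 8 points (0.59 nM-46 µM); follow-ups used 11 points.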

[5] = qHTS of pediatric cancer cell lines to identify multiple opportunities for drug repurposing: Primary screen for Rh30 cells (AID 1347107); also: nearly all actives have a fitted effect of over 75% in size; also: potency is read from the fitted curve at half-maximal effect
Summary of the method: (§2)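 Viability after 48 h compound treatment at 37C, 500-1,000 cells/well, read as ATP luminescence with CellTiter-Glo. Primary screens used 11-point (MIPE, 0.78 nM-46 µM) or 8-point (NPC, 0.59 nM-46 µM) final concentrations; follow-up screens used 11-point dilutions.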

[6] = qHTS of pediatric cancer cell lines to identify multiple opportunities for drug repurposing: Primary screen for Rh41 cells (AID 1347108); also: nearly all actives have a fitted effect of over 70% in size; also: potency is read from the fitted curve at half-maximal effect
Summary of the method: as §1

[7] = qHTS of pediatric cancer cell lines to identify multiple opportunities for drug repurposing: Confirmatory screen for NB1643 cells (AID 1347109); also: nearly all actives have a fitted effect of over 45% in size; also: potency is read from the fitted curve at half-maximal effect
Summary of the method: as §2

[8] = qHTS of pediatric cancer cell lines to identify multiple opportunities for drug repurposing: Confirmatory screen for A673 cells (AID 1347110); also: potency is read from the fitted curve at half-maximal effect; nearly all actives have a fitted effect of over 65% in size
Summary of the method: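 Cells plated at 500-1,000/well were treated five hours later with multi-point dilutions up to 46 µM final. After two days, CellTiter-Glo was added and luminescence read.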

[9] = qHTS of pediatric cancer cell lines to identify multiple opportunities for drug repurposing: Confirmatory screen for BT-12 cells (AID 1347112); also: nearly all actives have a fitted effect of over 55% in size; also: potency is read from the fitted curve at half-maximal effect
Summary of the method: as §2

[10] = qHTS of pediatric cancer cell lines to identify multiple opportunities for drug repurposing: Confirmatory screen for DAOY cells (AID 1347114); also: nearly all actives have a fitted effect of over 65% in size; also: potency is read from the fitted curve at half-maximal effect
Summary of the method: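 Viability measured as metabolically active cells via CellTiter-Glo luminescence following 48 hours of compound exposure, 11-point dilutions in confirmatory testing. 500-1,000 cells/well plated 5 hours before dosing; controls were DMSO and 2.3 µM bortezomib.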

[11] = qHTS of pediatric cancer cell lines to identify multiple opportunities for drug repurposing: Confirmatory screen for MG 63 (6-TG R) cells (AID 1347119); also: nearly all actives have a fitted effect of over 55% in size; also: potency is read from the fitted curve at half-maximal effect
Summary of the method: as §2

[12] = qHTS of pediatric cancer cell lines to identify multiple opportunities for drug repurposing: Confirmatory screen for control Hh wild type fibroblast cells (AID 1347121); also: nearly all actives have a fitted effect of over 70% in size; also: potency is read from the fitted curve at half-maximal effect
Summary of the method: as §2

[13] = qHTS of pediatric cancer cell lines to identify multiple opportunities for drug repurposing: Confirmatory screen for U-2 OS cells (AID 1347122); also: nearly all actives have a fitted effect of over 65% in size; also: potency is read from the fitted curve at half-maximal effect
Summary of the method: as §2

[14] = qHTS of pediatric cancer cell lines to identify multiple opportunities for drug repurposing: Confirmatory screen for Rh41 cells (AID 1347123);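 also: 48 h compound exposure; nearly all actives have a fitted effect of over 60% in size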; also: potency is read from the fitted curve at half-maximal effect
Summary of the method: as §2

[15] = qHTS of pediatric cancer cell lines to identify multiple opportunities for drug repurposing: Confirmatory screen for RD cells (AID 1347124);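 also: cells exposed to compound for 48 h before viability readout; nearly all actives have a fitted effect of over 65% in size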; also: potency is read from the fitted curve at half-maximal effect
Summary of the method: as §2

[16] = qHTS of pediatric cancer cell lines to identify multiple opportunities for drug repurposing: Confirmatory screen for Rh18 cells (AID 1347125); also: nearly all actives have a fitted effect of over 55% in size; also: potency is read from the fitted curve at half-maximal effect
Summary of the method: as §2

[17] = qHTS of pediatric cancer cell lines to identify multiple opportunities for drug repurposing: Confirmatory screen for SK-N-MC cells (AID 1347111);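 also: potency is read from the fitted curve at half-maximal effect; cells exposed to compound for 48 h before the readout; nearly all actives have a fitted effect of over 70% in size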
Summary of the method: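 SK-N-MC cells at 500-1,000 cells/well in growth media were pre-incubated 5 h, then exposed to compounds at 11-point dilutions for 48 h at 37 degrees C, 5% CO2. Viability was read as CellTiter-Glo luminescence.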

[18] = qHTS of pediatric cancer cell lines to identify multiple opportunities for drug repurposing: Confirmatory screen for NB-EBc1 cells (AID 1347115); also: nearly all actives have a fitted effect of over 45% in size
Summary of the method: as §2

[19] = qHTS of pediatric cancer cell lines to identify multiple opportunities for drug repurposing: Confirmatory screen for BT-37 cells (AID 1347117); also: nearly all actives have a fitted effect of over 55% in size
Summary of the method: as §2

Measured: Potency

C[C@@]12OC(=O)[C@]1([C@@H](O)[C@@H]1C=CCCC1)NC(=O)[C@H]2CCCl
active: [1] 0.0685 µM | [2] 0.0526 µM | [3] 0.0296 µM | [4] 0.0935 µM | [5] 5.9 µM | [6] 0.059 µM | [7] 1.04 µM | [8] 0.585 µM | [9] 2.93 µM | [10] 0.657 µM | [11] 0.293 µM | [12] 4.14 µM | [13] 0.329 µM | [14] 0.329 µM | [15] 0.737 µM | [16] 1.17 µM

Oc1ccc2c3c1O[C@H]1c4[nH]c5c(c4C[C@@]4(O)[C@@H](C2)N(CC2CC2)CC[C@]314)C[C@@]1(O)[C@H]2Cc3ccc(O)c4c3[C@@]1(CCN2CC1CC1)[C@H]5O4
inactive: [1] | [2] | [3] | [4] | [5] | [6]

CC(C)Oc1cccc(NC(=O)c2ccccc2C(F)(F)F)c1
inactive: [2] | [3] | [4] | [5] | [6]
active: [1] 25.2 µM

c1cc2c(cc1[C@H]1OC[C@H]3[C@H]1CO[C@H]3c1ccc3c(c1)OCO3)OCO2
inactive: [1] | [2] | [3] | [4] | [5] | [6]

C1=C2CCCN[C@H]2[C@@H]2C[C@H]1[C@@H]1CCCCN1C2
inactive: [1] | [2] | [3] | [4] | [5] | [6]

C[C@]12COC(=O)C[C@@H]1CC[C@@H]1[C@H]2CC[C@@]2(C)[C@H]1CC[C@]2(C)O
inactive: [1] | [2] | [3] | [4] | [5] | [6]

O=S(=O)(O)C(F)(F)C(F)(F)C(F)(F)C(F)(F)C(F)(F)C(F)(F)C(F)(F)C(F)(F)F
inactive: [1] | [2] | [3] | [4] | [5] | [6]

COC(C)(C)CCCC(C)C/C=C/C(C)=C/C(=O)OC(C)C (stereo not given)
inactive: [1] | [2] | [3] | [4] | [5] | [6]

O=[N+]([O-])c1ncc[nH]1
inactive: [1] | [2] | [3] | [4] | [5] | [6]

O=C(O)COc1ccccc1
inactive: [1] | [2] | [3] | [4] | [5] | [6]

Fc1cc(Br)ccc1CBr
inactive: [1] | [2] | [3] | [4] | [5] | [6]

C1CCC(NC2CCCCC2)CC1
inactive: [1] | [2] | [3] | [4] | [5] | [6]

COCCOCCO
inactive: [1] | [2] | [3] | [4] | [5] | [6]

CCOC(=O)c1cncn1[C@H](C)c1ccccc1
inactive: [1] | [2] | [3] | [4] | [6]

CC(C)N[C@@H]1CCn2c(=O)[nH]c3cccc(c32)[C@@H]1O
active: [1] 1.37 µM | [2] 3.72 µM | [4] 11.8 µM | [5] 1.48 µM | [17] 18.5 µM
not listed: [6] | [8]
inactive: all other assays above

CO[C@H]1CCC(O[C@H]2C[C@H]([C@]3(C)CC[C@]4(C[C@H](O)[C@@H](C)[C@@H]([C@@H](C)C=C(C)C(=O)[C@H](C)C[C@H](C)C(=O)O)O4)O3)O[C@]3(O[C@@H]([C@H]4O[C@@](O)(CO)[C@H](C)C[C@H]4C)C[C@H]3C)[C@H]2C)O[C@H]1C (stereo not given in full)
active: [1] 0.217 µM | [2] 1.87 µM | [3] 7.43 µM | [5] 3.72 µM | [6] 1.87 µM | [7] 2.93 µM | [8] 1.85 µM | [9] 2.93 µM | [10] 20.8 µM | [11] 2.08 µM | [13] 5.22 µM | [14] 1.47 µM
inactive: [15]

O=C(O)COc1nc(Cl)c(Cl)cc1Cl
active: [8] 2.18 µM
not listed: [7] | [17]
inactive: all other assays above

O=C1C(I)=CC(=C(c2cc(I)c(O)c(I)c2)c2ccccc2C(=O)O)C=C1I
active: [8] 3.69 µM | [14] 9.27 µM
not listed: [6] | [10] | [13] | [17]
inactive: all other assays above
